System: Vero E6 infected with SARS-CoV-2
Assay: inhibition of SARS-CoV-2 cytopathic effect; higher = more antiviral protection, active = above 15
Settings: 48 h

Measured: inhibition of SARS-CoV-2 cytopathic effect

O=c1oc2ccccc2c(O)c1Cc1c(O)c2ccccc2oc1=O [dicoumarol]
inactive: 1 nM 0.87% | 8.33 nM 0.88% | 100 nM -0.82% | 833.33 nM 1.35% | 10000 nM 3.32%

O=C1C[C@@H](c2ccc(O)cc2)Oc2cc(O)cc(O)c21 [naringenin]
inactive: 1 nM -1.9% | 8.33 nM 0.02% | 100 nM -0.05% | 833.33 nM 0.5% | 10000 nM 0.31%

O=C(Nc1ccc(S(=O)(=O)C(F)(F)F)cc1)C1=CCN(c2ncccc2C(F)(F)F)CC1
inactive: 1 nM 0.25% | 8.33 nM -1.04% | 100 nM -1.04% | 833.33 nM -0.34% | 10000 nM -2.58%

C[C@@H](c1nc(-c2ccc(C#N)cc2)cs1)[C@](O)(Cn1cncn1)c1cc(F)ccc1F [isavuconazole]
inactive: 1 nM -2.38% | 8.33 nM -2.11% | 100 nM -0.9% | 833.33 nM 1.65% | 10000 nM 2.79%

N#CC(c1ccccc1)(c1ccccc1)c1ccccc1Cl
inactive: 1 nM 2.09% | 8.33 nM 1.23% | 100 nM 3.05% | 833.33 nM 3.49% | 10000 nM 3.88%

CCC(=O)NCC[C@@H]1CCc2ccc3c(c21)CCO3 [ramelteon]
inactive: 1 nM 0.77% | 8.33 nM -0.74% | 100 nM -1.05% | 833.33 nM 0.28% | 10000 nM -10.8%

Cc1cc(CN)cc(C)c1NC(=O)c1ccc(-c2cc(Cl)ccc2Cl)o1
active: 10000 nM 66.2%
inactive: 1 nM -1.09% | 8.33 nM 1.98% | 100 nM 3.29% | 833.33 nM -1.5%

O=C(O)c1ccc2nc(-c3cc(Cl)cc(Cl)c3)oc2c1 [tafamidis-meglumine]
inactive: 1 nM -0.14% | 8.33 nM -0.38% | 100 nM -1.04% | 833.33 nM 1.34% | 10000 nM 0.08%

CCCCn1c(=O)c2[nH]c(C34CC5CC(CC3C5)C4)nc2n(CCCO)c1=O
inactive: 1 nM 1.96% | 8.33 nM 2.64% | 100 nM 0.93% | 833.33 nM -1.18% | 10000 nM -2.7%

N=C(Nc1ccccc1)Nc1ccccc1 [diphenylguanidine]
inactive: 1 nM -3.55% | 8.33 nM -2.37% | 100 nM -2.77% | 833.33 nM -0.58% | 10000 nM 2.16%

CCN(CC)CCNC(=O)c1cc(S(C)(=O)=O)ccc1OC [tiapride]
inactive: 1 nM 1.6% | 8.33 nM -0.89% | 100 nM -0.61% | 833.33 nM 0.66% | 10000 nM 2.27%

CC1=C(/C=C/C(=C/C=C/C(C)=C/C(=O)O)c2ccc(C)cc2)C(C)(C)CCC1
inactive: 1 nM 0.94% | 8.33 nM 2.92% | 100 nM 1% | 833.33 nM 1.71% | 10000 nM 6.23%

Cc1ncc(NC(=O)c2ccc(CN3CCN(C)CC3)c(C(F)(F)F)c2)cc1Nc1nccc(-c2cccnc2)n1 [flumatinib]
active: 10000 nM 66.1%
inactive: 1 nM 2.56% | 8.33 nM -0.34% | 100 nM 1.46% | 833.33 nM 3.69%

C1=Cc2cccc(OCC3CNCCO3)c2C1 (stereo not given) [indeloxazine]
inactive: 1 nM 1.29% | 8.33 nM 2.5% | 100 nM 1.2% | 833.33 nM 0.43% | 10000 nM -0.62%

CN(C)C(=N)NC(=N)N [metformin]
inactive: 1 nM 0.25% | 8.33 nM 1.14% | 100 nM 2.76% | 833.33 nM 1.97% | 10000 nM 5.07%

CCOC(=O)[C@@H](C)Oc1cccc2c(=O)n(CC(=O)Nc3ccc4c(c3)OCCO4)ccc12
inactive: 1 nM -1.29% | 8.33 nM 1.77% | 100 nM 0.7% | 833.33 nM -5.6% | 10000 nM -5.98%

O=c1c(O)c(-c2ccc(O)cc2O)oc2cc(O)cc(O)c12 [morin]
inactive: 1 nM -1.74% | 8.33 nM -0.07% | 100 nM -0.4% | 833.33 nM -4.13% | 10000 nM 0.27%

C[C@]12CC[C@H](O)CC1=CC[C@@H]1[C@@H]2CC[C@]2(C)C(=O)CC[C@@H]12
inactive: 1 nM 1.25% | 8.33 nM 0.45% | 100 nM 0.19% | 833.33 nM 5.63% | 10000 nM 1.12%

O=C(NCc1ccncc1)C12CC3CC(C1)CC(c1ccc(Cl)cc1)(C3)C2
inactive: 1 nM 2.05% | 8.33 nM -4% | 100 nM -2.61% | 833.33 nM -2.22% | 10000 nM -5.2%

Reference: the supplement of paper PMC13380429
